A short description of assay [1]: BET inhibitor-based combinations targeting novel dependencies in MECOM-rearranged (r) AML: SET-2 cell line (AID 2202231). Also: nearly all actives have a fitted effect of over 35% in size.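 As to viability: plate controls were DMSO treated cells for no effect and wells without cells for full effect.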 The settings on record: SET-2 AML cells viability, CellTiter-Glo luminescence, 48 h; viability: stronger effect = lower value, concentration not given here. The gist of the method:
(§1)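 Here, 11-point titrations of each agent were applied to 500 seeded cells and incubated 48 hr; CellTiter-Glo signal, scaled against DMSO and empty wells, was integrated as AUC, then Z-scored within the individual line.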

Assay [2] in a line: BET inhibitor-based combinations targeting novel dependencies in MECOM-rearranged (r) AML: OCI-AML3 cell line (AID 2202232). Also: nearly all actives have a fitted effect of over 35% in size. The settings on record: CellTiter-Glo luminescence, 48 h; Potency: OCI-AML3 viability; series mostly up to 46 µM. In a few lines:
as §1

Assay [3] can be described thus: BET inhibitor-based combinations targeting novel dependencies in MECOM-rearranged (r) AML: MV-4-11 cell line (AID 2202233). Also: nearly all actives have a fitted effect of over 45% in size. The settings on record: MV-4-11 AML viability, CellTiter-Glo luminescence, 48 h; series mostly up to 46 µM. In a few lines: (§2)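 Normalized to DMSO and empty-well controls, the luminescence data from CellTiter-Glo after 48 hr drug exposure were fitted across 11 concentrations. Reported metrics are area under the dose-response curve and its Z-transformed form.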
For orientation: In ATP-based viability assays light output follows the ATP content of the culture.

A short description of assay [4]: BET inhibitor-based combinations targeting novel dependencies in MECOM-rearranged (r) AML: HNT-34 cell line (AID 2202234). Also: nearly all actives have a fitted effect of over 35% in size. The settings on record: HNT-34 AML viability, CellTiter-Glo luminescence, 48 h; series mostly up to 46 µM. The gist of the method:
as §2

Assay [5] is described as follows: BET inhibitor-based combinations targeting novel dependencies in MECOM-rearranged (r) AML: UCSD-AML1 cell line (AID 2202235). Also: nearly all actives have a fitted effect of over 40% in size. The note with it: UCSD-AML1 AML cells viability, CellTiter-Glo, 48 h; series mostly up to 46 µM. The gist of the method: as §2
A short description of assay [6]: BET inhibitor-based combinations targeting novel dependencies in MECOM-rearranged (r) AML: AML-191 cell line (AID 2202236; also: nearly all actives have a fitted effect of over 35% in size). The settings on record: AML-191 viability, CellTiter-Glo luminescence, 48 h; series mostly up to 46 µM. The gist of the method:
as §1

Assay [7] can be described thus: BET inhibitor-based combinations targeting novel dependencies in MECOM-rearranged (r) AML: AML-194 cell line (AID 2202237; also: nearly all actives have a fitted effect of over 40% in size). The note with it: AML-194 (MECOM-r AML) viability, CellTiter-Glo, 48 h; series mostly up to 46 µM. In a few lines:
as §1

Records with an inconclusive call do not appear. A number with no mark means an inactive call. Calls of active or inactive are those of the source. Calls follow the shape of the dose curve; as a rule, active = well fitted curve in the direction sought with a large enough effect; inconclusive = small, poorly fitted or top-dose-only effect, or another doubt; inactive = no such curve, though single readings can be large; an effect the other way counts as inactive or inconclusive.
Potency is read from the fitted curve at half-maximal effect.

By viability is commonly meant a read-out of living cells in per cent, often relative to untreated cells. In the case of `C[C@]1(C(=O)N(CCCC(=O)O)Cc2cccc(Cl)c2)CCN1C(=O)c1csc2ccccc12`, the viability in assay [1] was 108%. Besides, the Potency entry in assay [2], in assay [3], in assay [4], in assay [5], in assay [6] and in assay [7] was “inactive” each time.

With `COc1cc2c(Oc3ccc4[nH]c(C)cc4c3F)ccnc2cc1OCC1(N)CC1`, the Potency in assay [1] is 16.6 µM (active); in assay [2] it was 7.42 µM (active); in assay [3] it was 8.33 µM (active); in assay [4], 10.5 µM (active); in assay [5], 9.34 µM (active); in assay [7], 8.33 µM (active).

With `Nc1cc(C(F)(F)F)c(-c2nc(N3CCOCC3)nc(N3CCOCC3)n2)cn1`, the Potency in assay [1] is 9.34 µM (active); in assay [2], 3.72 µM (active); in assay [3] it was 3.72 µM (active); in assay [4], 2.63 µM (active); in assay [6], 2.63 µM (active); in assay [7], 2.35 µM (active).

In the case of `CN1CCN(c2ccc3nc(-c4cc(C(C)(C)C)c(OCCCC(=O)NCCCN=[N+]=[N-])c(C(C)(C)C)c4)[nH]c3c2)CC1`, the Potency is 10.5 µM (active) in assay [1]; 10.5 µM (active) in assay [2]; 7.42 µM (active) in assay [3]; 9.34 µM (active) in assay [4]; 9.34 µM (active) in assay [6]; 8.33 µM (active) in assay [7].

Turning to `CCOCOC[C@H](C[C@H](C)C(=O)NO)NC(=O)c1ccc(Oc2ccccc2)cc1`, in assay [1], the viability is 117%. In addition, the values for the Potency in assay [2] and in assay [4] were 23.5 µM (active) and 26.3 µM (active), respectively. In addition, the Potency result in assay [3], in assay [5] and in assay [7] was “inactive” throughout.

Turning to `Cc1cc(O[C@@H](CCC(F)(F)F)c2ccc(C(=O)NCCC(=O)O)cc2)cc(C)c1-c1ccc(C(C)(C)C)cc1`, the Potency in assay [1] was 20.9 µM (active); in assay [2] it was 20.9 µM (active); in assay [3], 18.6 µM (active); in assay [4] it was 20.9 µM (active); in assay [6], 16.6 µM (active); in assay [7], 26.3 µM (active).

For the compound `NC(=O)/C(=C/n1cnc(-c2cc(C(F)(F)F)cc(C(F)(F)F)c2)n1)c1cncnc1`, the Potency in assay [1] is 0.59 µM (active); in assay [2] it was 0.742 µM (active); in assay [3], 0.186 µM (active); in assay [4], 0.742 µM (active); in assay [6], 0.263 µM (active); in assay [7], 0.166 µM (active).

Consider `NC(CO)(CO)CCc1ccc(Sc2cccc(OCc3ccccc3)c2)cc1Cl`, for which the Potency in assay [1] is 18.6 µM (active); in assay [2], 9.34 µM (active); in assay [3], 10.5 µM (active); in assay [4], 18.6 µM (active); in assay [6], 10.5 µM (active); in assay [7] it was 9.34 µM (active).

In the case of `CC(C)=CCC[C@](C)(O[C@@H]1O[C@H](CO[C@@H]2O[C@H](CO)[C@@H](O)[C@H](O)[C@H]2O)[C@@H](O)[C@H](O)[C@H]1O)[C@H]1CC[C@]2(C)[C@@H]1[C@H](O)C[C@@H]1[C@@]3(C)CC[C@H](O[C@@H]4O[C@H](CO)[C@@H](O)[C@H](O)[C@H]4O[C@@H]4O[C@H](CO)[C@@H](O)[C@H](O)[C@H]4O)C(C)(C)[C@@H]3CC[C@]12C`, the viability in assay [1] was 121%. Moreover, the Potency entry in assay [2], in assay [3], in assay [4], in assay [6] and in assay [7] was “inactive” each time.

Take `CC(C)Cc1ccc([C@@H](C)C(=O)NS(C)(=O)=O)cc1`: in assay [1], the viability was 112%. The Potency result in assay [2], in assay [3], in assay [4], in assay [6] and in assay [7] was “inactive” in each case.

As for `CC(=O)N1c2ccc(-c3ccc(C(=O)O)cc3)cc2[C@H](Nc2ccc(Cl)cc2)C[C@@H]1C`, the Potency was 0.372 µM (active) in assay [1]; 0.0661 µM (active) in assay [2]; 0.0934 µM (active) in assay [3]; 0.468 µM (active) in assay [4]; 0.468 µM (active) in assay [6].

Take `CC1(N)CCN(c2cnc(-c3cccc(Cl)c3Cl)c(N)n2)CC1`: in assay [1], the viability was 110%. For the same compound, the Potency result in assay [2], in assay [4], in assay [6] and in assay [7] was “inactive” in each case. In assay [3], the Potency was 2.88 µM (active).

In the case of `CCc1cc2c(c(OCC(F)(F)F)c(C(=O)NC3CCN(C(=O)CO)CC3)n2C)c(=O)n1CC(=O)c1ccccc1`, the viability in assay [1] is 103%. In addition, the Potency result in assay [2], in assay [3], in assay [6] and in assay [7] was “inactive” in each case. Also, in assay [4], the Potency is 16.6 µM (active).

Turning to `OC[C@H]1O[C@@H](S[C@@H]2O[C@H](CO)[C@H](O)[C@H](n3cc(-c4cccc(F)c4)nn3)[C@H]2O)[C@H](O)[C@@H](n2cc(-c3cccc(F)c3)nn2)[C@H]1O`, the viability in assay [1] was 115%. Further, the Potency entry in assay [2], in assay [3], in assay [4], in assay [6] and in assay [7] was “inactive” in each case.

`C[C@@H]1COCCN1c1cc(-c2ccnn2C)c2ccnc(-c3ccn[nH]3)c2n1`: the Potency was 0.0833 µM (active) in assay [1]; 0.0525 µM (active) in assay [2]; 0.118 µM (active) in assay [3]; 0.296 µM (active) in assay [4]; 0.296 µM (active) in assay [6]; 0.332 µM (active) in assay [7].

In the case of `C=CC(=O)N1CC[C@@H](Oc2nc(Nc3ccc(N4CCC(N5CCN(C)CC5)CC4)cc3)c(C(N)=O)nc2CC)C1`, the Potency in assay [1] was 10.2 µM (active); in assay [2], 4.56 µM (active); in assay [3], 0.102 µM (active); in assay [4] it was 7.23 µM (active); in assay [6] it was 4.07 µM (active); in assay [7], 6.45 µM (active).

As to `C[C@]12CCC3[C@@H](CC[C@H]4NC(=O)C=C[C@]34C)[C@@H]1CC[C@@H]2C(=O)Nc1cc(C(F)(F)F)ccc1C(F)(F)F` (stereo partly drawn), the viability in assay [1] is 118%. Besides, the Potency result in assay [2], in assay [3], in assay [4], in assay [6] and in assay [7] was “inactive” in each case.

`CCNCCc1ccc(CN(CC)c2cc(OC)ccc2[C@@H]2CCc3cc(O)ccc3C2)cc1`: the Potency in assay [1] was 9.34 µM (active); in assay [2], 6.61 µM (active); in assay [3], 5.9 µM (active); in assay [4], 8.33 µM (active); in assay [6], 7.42 µM (active); in assay [7], 8.33 µM (active).

In the case of `O=c1[nH]c(=O)n([C@H]2C[C@H](O)[C@@H](CO)O2)cc1F`, the Potency is 0.296 µM (active) in assay [1]; 0.417 µM (active) in assay [2]; 0.0742 µM (active) in assay [3]; 5.9 µM (active) in assay [4]; 0.263 µM (active) in assay [6].

The values are drawn from PubChem BioAssay (NCATS).
